In PubChem BioAssay (EPA / NIEHS) one finds outcome and AC50 data, which are given here for five molecules.

Where “and” joins values, the source holds several entries; their conditions need not be identical. Identical values can stand only once. A structure can be active in one record and inactive in another. Calls of active or inactive are those of the source. The calls were made as follows: active = hit-call score of the fitted dose curve at least 0.9, where 1 is the maximum; inactive = score below 0.9.

Assay [1] is described as follows: APR_HepG2_P-H2AX_72hr: Apredica 72-hour HepG2 Assay for H2AX Phosphorylation (AID 2282916).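 Also: phospho-histone H2A.x immunostain intensity per cell marking DNA damage.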 The conditions noted are these: imaging, actives raise or lower the signal. The essentials:
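Following 72 hr treatment with 0.39–200 uM compound, HepG2 cells were formaldehyde-fixed, permeabilized and stained for phospho-H2A.x; signal was measured by high-content imaging and fitted bidirectionally against DMSO controls.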

Assay [2] is described as follows: APR_HepG2_MitoMembPot_72hr: Apredica 72-hour HepG2 Assay for Mitochondrial Membrane Potential (AID 2282917). The note with it: imaging, actives raise or lower the signal. The essentials:
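Membrane potential read by MitoTracker Red CMXRos (250 nM, 30 min, pre-fixation) fluorescence imaging of HepG2 after 72 hr exposure. Ten concentrations, 0.39–200 uM, duplicate wells, 0.5% DMSO; fitted in both directions against DMSO baseline.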

Assay [3] can be described thus: APR_HepG2_MitoticArrest_72hr: Apredica 72-hour HepG2 Assay for Mitotic Arrest (AID 2282918). The conditions noted are these: high-content imaging, actives raise or lower the signal. The essentials:
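Read-out is phospho-histone H3 immunofluorescence with Hoechst nuclear segmentation, imaged at 20x. Human HepG2 liver cells received ten concentrations (0.39–200 uM, final DMSO 0.5% v/v) for 72 hr before fixation. Gain or loss of signal was fitted relative to DMSO.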

Assay [4] is described as follows: APR_HepG2_MicrotubuleCSK_72hr: Apredica 72-hour HepG2 Assay for Microtubule CSK Stabilty (AID 2282919). The note with it: HepG2 microtubule cytoskeleton, high-content imaging, actives raise or lower the signal. The essentials:
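Read-out is tubulin fluorescence intensity from high-content imaging of HepG2 cells, with nuclei identified by Hoechst 33342. Treatment lasts 72 h at 0.39–200 uM, and curves are fitted bidirectionally against the DMSO negative control.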

The nature of assay [5]: APR_HepG2_P-H2AX_24hr: Apredica 24-hour HepG2 Assay for H2AX Phosphorylation (AID 2282920). The note with it: high-content imaging, actives raise or lower the signal. The essentials: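 HepG2, 24 hr, cpd 0.39–200 uM (10 conc, duplicate), DMSO 0.5% v/v final. Fix 3.7% formaldehyde, Triton X-100 permeabilize, anti-phospho-H2A.x 1:200 + Hoechst 2 ug/mL. Imaged, bidirectional fit vs DMSO.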

Assay [6] can be described thus: APR_HepG2_StressKinase_72hr: Apredica 72-hour HepG2 Assay for Stress Kinase (AID 2282921). The note with it: HepG2 stress kinase (phospho-c-Jun) imaging, actives raise or lower the signal. In short, it runs like this: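 Fluorescence intensity of Cy3-tagged anti-phospho-c-Jun antibody, quantified per cell from Hoechst-defined nuclei across six images per well, served as the read-out following 72 h exposure (0.39–200 uM, 0.5% v/v DMSO).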

The nature of assay [7]: APR_HepG2_StressKinase_24hr: Apredica 24-hour HepG2 Assay for Stress Kinase (AID 2282922). The note with it: HepG2 stress kinase (phospho-c-Jun) imaging, actives raise or lower the signal. The essentials:
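HepG2, 24 hr dosing, 0.39–200 uM in duplicate, 0.5% DMSO; formaldehyde fix (3.7%), 0.5% Triton X-100; anti-phospho-c-Jun + Cy3 secondary, Hoechst counterstain; ArrayScan imaging; bidirectional curve fit vs DMSO baseline.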

Assay [8] can be described thus: APR_HepG2_p53Act_72hr: Apredica 72-hour HepG2 Assay for p53 Activation (AID 2282923).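 Also: average cellular p53 protein immunofluorescence intensity in HepG2 cells.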 The note with it: high-content imaging, actives raise or lower the signal. The essentials: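 HepG2 monolayers receive test compounds in duplicate at ten concentrations (0.39 through 200 uM) for 72 hr. They are then formaldehyde-fixed, antibody-labelled for p53, Hoechst-stained and imaged, with activity fitted bidirectionally versus DMSO.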

Assay [9] in a line: APR_HepG2_MitoMass_72hr: Apredica 72-hour HepG2 Assay for Mitochondrial Mass (AID 2282924).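 Also: MitoTracker Red CMXRos stain intensity per cell imaged as mitochondrial mass.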 The conditions noted are these: high-content imaging, actives raise or lower the signal. The essentials:
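HepG2, 72 hr cmpd, 10 conc 0.39–200 uM in dup, DMSO 0.5% v/v. MitoTracker Red CMXRos 250 nM 30 min pre-fix; formaldehyde 3.7% fix 30 min RT. HCS imaging, gain/loss fit vs DMSO.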

Assay [10] can be described thus: APR_HepG2_NuclearSize_72hr: Apredica 72-hour HepG2 Assay for Nuclear Size (AID 2282925). The note with it: high-content imaging, actives raise or lower the signal. The essentials:
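HepG2; cpd 0.39–200 uM, 10 conc, duplicate; 72 h; DMSO 0.5% v/v; fix 3.7% formaldehyde 30 min RT; Triton permeabilization; Hoechst 2 ug/mL; HCS imaging 20x; nuclear diameter; gain/loss fit vs DMSO.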

Assay [11] in a line: ATG_CRE_CIS: Attagene CIS-FACTORIAL HepG2 Assay for human cAMP Responsive Element (CRE) binding protein 3 (AID 2282926). The note with it: HepG2 CRE cis-reporter, Attagene multiplexed mRNA; actives raise or lower the signal. In short, it runs like this:
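Human liver HepG2, transient MRTU transfection, 24 h compound exposure. Total RNA → oligo(dT) RT → PCR → 6-FAM primer extension → HpaI cut → CE. Activity called both directions vs DMSO.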

Assay [12] deals with CCAAT/enhancer-binding protein beta (Homo sapiens) (UniProt P17676). As to the kind of experiment: ATG_C_EBP_CIS: Attagene CIS-FACTORIAL HepG2 Assay for human CCAAT/Enhancer Binding Protein (C/EBP) beta (AID 2282927). The note with it: HepG2 Attagene cis-factorial transcription factor reporter; actives raise or lower the signal. In short, it runs like this:
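Changes in reporter mRNA, rather than exogenous chimeric receptor activity, reflect native C/EBP signalling in transfected HepG2 cells dosed for 24 h; transcripts are detected by RT-PCR and capillary electrophoresis.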

Assay [13] is described as follows: ATG_CMV_CIS: Attagene CIS-FACTORIAL HepG2 Assay for human CMV (Internal Marker) (AID 2282928).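 Also: endpoint acts as a background internal control marker rather than a target.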 The note with it: HepG2 CMV promoter reporter, transcription factor profiling; actives raise or lower the signal. In short, it runs like this: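 After transient transfection of HepG2 with reporter transcription units driven by cis-regulatory promoters, cells receive test chemical for 24 h. Labeled reporter amplicons, digested with HpaI, are sized and quantified by capillary electrophoresis against DMSO.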

Assay [14] is described as follows: ATG_DR4_LXR_CIS: Attagene CIS-FACTORIAL HepG2 Assay for human Liver X Receptor (LXR), DR4 submotif (AID 2282929). The note with it: HepG2 Attagene DR4 cis-reporter, mRNA transcription; actives raise or lower the signal. The essentials:
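The endpoint is DR4-element-driven reporter transcripts after 24 h chemical exposure of transfected HepG2 cells. These were measured via RT-PCR and capillary electrophoresis, and gain or loss of signal was fitted relative to DMSO controls.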

Assay [15] addresses Aryl hydrocarbon receptor (Homo sapiens) (UniProt P35869). As to the kind of experiment: ATG_Ahr_CIS: Attagene CIS-FACTORIAL HepG2 Assay for human Aryl Hydrocarbon Receptor (Ahr) (AID 2282930). The note with it: HepG2 AhR cis-factorial reporter transcription; actives raise or lower the signal. The essentials: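 HepG2, transient MRTU (cis) transfection, 24 h exposure. RNA → cDNA → PCR → 6-FAM primer extension → HpaI 2 h 37 C → CE. Fit: bidirectional, DMSO baseline.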

A short description of assay [16]: ATG_AP_1_CIS: Attagene CIS-FACTORIAL HepG2 Assay for human Activator Protein 1 (AP-1) (AID 2282931). The conditions noted are these: HepG2 Attagene cis-factorial AP-1 reporter mRNA; actives raise or lower the signal. The essentials: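 Readout is reporter transcript level from endogenous transcription factor activity, quantified by RT-PCR with fluorescent primer extension and capillary electrophoresis. Transiently transfected HepG2 cells, 24 h exposure. Curves fitted both directions versus DMSO.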

The nature of assay [17]: ATG_AP_2_CIS: Attagene CIS-FACTORIAL HepG2 Assay for human Activator Protein 2 (AP-2) (AID 2282932). The note with it: HepG2 AP-2 cis-reporter, Attagene transcription factor profiling; actives raise or lower the signal. The essentials: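 Step one: transient transfection of HepG2 with reporter transcription units. Step two: 24 h chemical exposure. Step three: RNA extraction, RT-PCR, labelled fragment analysis by capillary electrophoresis; DMSO serves as baseline.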

The target of assay [18] is Retinoic acid receptor alpha (Homo sapiens) (UniProt P10276). As to the kind of experiment: ATG_DR5_RAR_CIS: Attagene CIS-FACTORIAL HepG2 Assay for human Retinoic Acid Receptor Alpha (RARE), DR5 submotif (AID 2282934).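 As to AC50: reporter responds to endogenous RAR alpha beta and gamma in HepG2 not RARA alone.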 The conditions noted are these: HepG2 Attagene cis-factorial RARE DR5 reporter, mRNA; actives raise or lower the signal. In short, it runs like this:
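HepG2, transient cis-reporter transfection, 24 h exposure. mRNA readout: RT-PCR, FAM label, HpaI cut, capillary electrophoresis. DMSO baseline, gain/loss fitting.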

Assay [19] addresses Transcription factor E2F1 (Homo sapiens) (UniProt Q01094). As to the kind of experiment: ATG_E2F_CIS: Attagene CIS-FACTORIAL HepG2 Assay for human E2F Transcription Factor 1 (AID 2282935). The conditions noted are these: HepG2 Attagene cis-reporter, E2F reporter RNA transcripts; actives raise or lower the signal. In short, it runs like this: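 Total RNA from 24 h-treated, reporter-transfected HepG2 cells undergoes DNase I treatment, oligo(dT) reverse transcription, PCR and 6-FAM primer extension before capillary electrophoresis.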

Assay [20] in a line: ATG_BRE_CIS: Attagene CIS-FACTORIAL HepG2 Assay for human Bone Morphogenetic Protein (BMP) Response Element (BRE) (AID 2282933). The note with it: HepG2 BMP response element reporter, Attagene transcription factor profiling; actives raise or lower the signal. The essentials:
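HepG2 cells transiently transfected with multiplexed cis-element reporter units were dosed with chemical for 24 h. Reporter mRNA was measured by RT-PCR with fluorescent labelling, HpaI digestion and capillary electrophoresis; bidirectional fitting relative to DMSO.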

Sequence of Retinoic acid receptor alpha (Homo sapiens) (P10276 whole entry, looked up): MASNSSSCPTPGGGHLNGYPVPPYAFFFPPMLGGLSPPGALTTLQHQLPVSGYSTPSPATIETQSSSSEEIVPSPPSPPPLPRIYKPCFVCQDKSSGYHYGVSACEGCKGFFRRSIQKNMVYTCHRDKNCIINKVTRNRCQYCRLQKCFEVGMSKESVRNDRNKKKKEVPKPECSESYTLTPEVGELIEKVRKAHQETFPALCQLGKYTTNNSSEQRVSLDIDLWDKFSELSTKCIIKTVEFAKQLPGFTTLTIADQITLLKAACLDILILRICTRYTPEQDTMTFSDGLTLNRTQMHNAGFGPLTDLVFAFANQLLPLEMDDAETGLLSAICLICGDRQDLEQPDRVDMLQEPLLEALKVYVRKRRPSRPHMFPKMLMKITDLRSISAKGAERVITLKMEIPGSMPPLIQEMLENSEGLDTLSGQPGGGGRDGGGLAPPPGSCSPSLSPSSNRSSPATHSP
Sequence of Transcription factor E2F1 (Homo sapiens) (Q01094 whole entry, looked up): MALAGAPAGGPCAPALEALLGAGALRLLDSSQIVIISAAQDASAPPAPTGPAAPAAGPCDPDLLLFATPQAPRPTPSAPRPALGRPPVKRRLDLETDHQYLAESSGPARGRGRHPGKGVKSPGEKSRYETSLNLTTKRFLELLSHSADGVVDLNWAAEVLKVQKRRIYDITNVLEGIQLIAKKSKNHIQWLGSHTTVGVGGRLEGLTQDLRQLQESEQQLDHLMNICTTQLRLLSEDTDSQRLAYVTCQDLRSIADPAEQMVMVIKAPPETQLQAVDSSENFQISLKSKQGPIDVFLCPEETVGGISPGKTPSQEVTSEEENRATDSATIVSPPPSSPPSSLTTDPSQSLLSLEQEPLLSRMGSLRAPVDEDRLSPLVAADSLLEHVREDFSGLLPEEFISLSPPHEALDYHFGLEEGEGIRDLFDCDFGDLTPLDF
Sequence of Aryl hydrocarbon receptor (Homo sapiens) (P35869 whole entry, looked up): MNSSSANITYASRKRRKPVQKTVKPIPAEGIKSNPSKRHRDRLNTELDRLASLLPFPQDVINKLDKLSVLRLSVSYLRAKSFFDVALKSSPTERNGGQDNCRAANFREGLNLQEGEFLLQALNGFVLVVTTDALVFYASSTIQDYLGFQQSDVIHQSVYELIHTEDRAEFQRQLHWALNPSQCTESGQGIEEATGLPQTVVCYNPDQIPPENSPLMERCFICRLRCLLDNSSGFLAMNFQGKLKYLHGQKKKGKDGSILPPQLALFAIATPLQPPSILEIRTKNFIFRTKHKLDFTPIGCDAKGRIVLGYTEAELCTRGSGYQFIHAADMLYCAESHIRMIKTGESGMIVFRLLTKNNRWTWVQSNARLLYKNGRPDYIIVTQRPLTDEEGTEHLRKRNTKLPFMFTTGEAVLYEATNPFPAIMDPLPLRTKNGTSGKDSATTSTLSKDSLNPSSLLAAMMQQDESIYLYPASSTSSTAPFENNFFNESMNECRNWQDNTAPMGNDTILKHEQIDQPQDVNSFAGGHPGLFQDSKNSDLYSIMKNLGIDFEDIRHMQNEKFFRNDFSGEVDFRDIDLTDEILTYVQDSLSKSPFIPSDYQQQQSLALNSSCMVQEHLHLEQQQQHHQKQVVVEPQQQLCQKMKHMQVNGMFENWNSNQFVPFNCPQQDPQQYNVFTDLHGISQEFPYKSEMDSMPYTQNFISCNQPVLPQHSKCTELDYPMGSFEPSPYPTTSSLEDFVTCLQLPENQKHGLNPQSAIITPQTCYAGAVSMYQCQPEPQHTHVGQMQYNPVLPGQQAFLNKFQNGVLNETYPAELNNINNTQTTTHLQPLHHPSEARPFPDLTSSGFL
Sequence of CCAAT/enhancer-binding protein beta (Homo sapiens) (P17676 whole entry, looked up): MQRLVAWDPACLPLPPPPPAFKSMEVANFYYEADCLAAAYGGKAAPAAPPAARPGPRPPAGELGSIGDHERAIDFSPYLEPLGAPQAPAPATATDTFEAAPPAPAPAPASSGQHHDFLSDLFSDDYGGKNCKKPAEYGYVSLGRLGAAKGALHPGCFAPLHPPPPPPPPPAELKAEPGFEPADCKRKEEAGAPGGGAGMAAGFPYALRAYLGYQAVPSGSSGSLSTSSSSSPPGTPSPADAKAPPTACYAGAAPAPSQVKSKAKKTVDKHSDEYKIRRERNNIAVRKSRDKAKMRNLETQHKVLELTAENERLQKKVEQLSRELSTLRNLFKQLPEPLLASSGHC

For `Cc1cc2c3c(c1)C(c1ccccc1)=N[C@@H](NC(=O)c1ccncc1)C(=O)N3CC2`, the molecule was called inactive in assay [1], in [2], in [3], in assay [4], in assay [5] and in [6]. The call in assay [7], in assay [8], in assay [9], in assay [10], in assay [12] and in assay [15] was inactive. Also, the result in assay [16], in assay [17], in assay [18] and in [19] was inactive. For the same molecule, the AC50 in assay [11] is 100 µM (active); in assay [13], 100 µM (active); in assay [14] it was 161 µM (active).

Take `O=C(O)C(F)(F)C(F)(F)C(F)(F)C(F)(F)C(F)(F)C(F)(F)C(F)(F)C(F)(F)C(F)(F)F`: the half-maximal activity concentration (AC50) is 108 µM (active) in assay [1]; 98.1 µM (active) in [3]; 113 µM (active) in assay [6]; 113 µM (active) in [8]; 111 µM (active) in [9]; 122 µM (active) in assay [10]. The half-maximal activity concentration (AC50) in assay [11] is 62.2 µM (active); in [13] it was 86.6 µM (active); in assay [14] it was 27.3 µM (active) and 23.9 µM (active) and 13.3 µM (active); in assay [15], 69.7 µM (active); in assay [16] it was 59 µM (active) and 12.1 µM (active); in assay [17], 46.5 µM (active). Further, the result in assay [2], in assay [4], in assay [7], in assay [11], in [12] and in assay [13] was inactive. Besides, the molecule was classed as inactive in [15], in assay [16], in assay [17], in assay [20], in assay [18] and in assay [19].

In the case of `CCC(C)(CC)c1cc(NC(=O)c2c(OC)cccc2OC)on1`, the molecule was classed as inactive in assay [1], in [2], in assay [3], in assay [4], in assay [5] and in [6]. For the same molecule, the result in [7], in assay [9], in assay [10], in assay [13], in [16] and in assay [17] was inactive. For the same molecule, in [19], the outcome was inactive. Besides, the AC50 was 1.16 µM (active) in [11]; 1.48 µM (active) in [12]; 32 µM (active) in assay [14]; 20.5 µM (active) in assay [15]; 12.7 µM (active) in assay [18].

On to `Cc1ccccc1[N+](=O)[O-]`, for which the result in assay [1], in assay [2], in [3], in assay [4], in [5] and in assay [6] was inactive. Besides, the result in [7], in [8], in [9], in assay [10], in [11] and in [12] was inactive. Moreover, the call in assay [13], in assay [14], in assay [15], in assay [16], in [17] and in assay [20] was inactive. Also, the outcome in assay [18] and in [19] was inactive.

Consider `C[C@]12CCC(=O)C=C1CC[C@@H]1[C@@H]2CC[C@]2(C)C(=O)CC[C@@H]12`, for which the molecule was called inactive in [1], in assay [2], in [3], in [4], in [5] and in [6]. Moreover, the call in assay [7], in [8], in [9], in [10], in assay [11] and in assay [12] was inactive. The result in assay [13], in [14], in [15], in assay [16], in assay [17] and in [20] was inactive. Further, the molecule was classed as inactive in assay [18] and in assay [19]. Besides, the half-maximal activity concentration (AC50) is 161 µM (active) and 167 µM (active) in assay [14]; 49.8 µM (active) in [15]; 45.1 µM (active) in assay [17]; 36.7 µM (active) and 27.5 µM (active) in assay [18].

A word on the AC50: it is the concentration at which the activity in the assay is half-maximal.
